Drawing on PubChem BioAssay (NCATS), this text covers Potency for 18 molecules.

Results filed as inconclusive are left out. Entries that show only a call come without a potency. Active and inactive are the calls of the source. Calls follow the shape of the dose curve; as a rule, active = well fitted inhibition curve with a large enough effect; inconclusive = small, poorly fitted or top-dose-only effect; inactive = flat fitted curve, though single readings scatter.

Lysine-specific demethylase 5B (Homo sapiens), sequence (Q9UGL1 whole entry, looked up): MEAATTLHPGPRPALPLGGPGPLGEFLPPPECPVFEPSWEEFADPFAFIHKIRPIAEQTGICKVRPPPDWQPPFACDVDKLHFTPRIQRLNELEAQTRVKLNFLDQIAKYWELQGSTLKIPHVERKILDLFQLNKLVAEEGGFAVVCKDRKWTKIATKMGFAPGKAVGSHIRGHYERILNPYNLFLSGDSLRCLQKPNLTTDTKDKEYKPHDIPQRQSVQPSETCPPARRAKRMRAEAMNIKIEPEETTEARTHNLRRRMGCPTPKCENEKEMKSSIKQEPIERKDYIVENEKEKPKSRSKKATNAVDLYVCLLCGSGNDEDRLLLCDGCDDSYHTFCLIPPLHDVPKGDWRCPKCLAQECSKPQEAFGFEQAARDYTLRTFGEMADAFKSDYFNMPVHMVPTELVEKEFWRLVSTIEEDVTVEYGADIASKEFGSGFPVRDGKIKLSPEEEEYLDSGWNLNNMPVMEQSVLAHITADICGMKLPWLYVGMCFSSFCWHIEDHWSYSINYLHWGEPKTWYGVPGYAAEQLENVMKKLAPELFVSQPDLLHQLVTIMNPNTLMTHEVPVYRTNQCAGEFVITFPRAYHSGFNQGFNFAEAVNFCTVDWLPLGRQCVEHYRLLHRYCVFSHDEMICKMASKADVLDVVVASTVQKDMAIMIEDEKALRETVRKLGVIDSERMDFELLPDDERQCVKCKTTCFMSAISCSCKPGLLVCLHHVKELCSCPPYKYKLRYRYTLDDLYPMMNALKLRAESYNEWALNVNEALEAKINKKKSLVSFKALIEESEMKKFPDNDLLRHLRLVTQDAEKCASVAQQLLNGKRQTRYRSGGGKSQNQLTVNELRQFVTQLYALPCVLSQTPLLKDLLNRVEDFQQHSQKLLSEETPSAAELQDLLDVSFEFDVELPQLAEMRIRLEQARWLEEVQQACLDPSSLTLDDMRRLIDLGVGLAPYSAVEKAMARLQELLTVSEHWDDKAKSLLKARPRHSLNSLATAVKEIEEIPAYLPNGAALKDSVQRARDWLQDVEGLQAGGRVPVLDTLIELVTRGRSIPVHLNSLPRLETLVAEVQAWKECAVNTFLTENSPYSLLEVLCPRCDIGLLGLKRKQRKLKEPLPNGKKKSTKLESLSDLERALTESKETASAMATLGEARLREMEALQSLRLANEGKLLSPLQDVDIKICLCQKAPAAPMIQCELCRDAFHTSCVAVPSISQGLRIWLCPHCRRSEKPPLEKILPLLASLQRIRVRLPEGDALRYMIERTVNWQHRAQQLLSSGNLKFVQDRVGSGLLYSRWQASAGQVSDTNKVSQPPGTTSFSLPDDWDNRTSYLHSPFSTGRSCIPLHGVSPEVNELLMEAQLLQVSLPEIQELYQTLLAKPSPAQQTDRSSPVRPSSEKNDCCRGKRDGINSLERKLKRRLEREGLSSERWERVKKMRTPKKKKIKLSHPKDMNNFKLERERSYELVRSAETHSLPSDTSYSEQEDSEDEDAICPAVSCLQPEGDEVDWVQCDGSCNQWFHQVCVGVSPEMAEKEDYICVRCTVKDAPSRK

This test has as its target Lysine-specific demethylase 5B (Homo sapiens) (UniProt Q9UGL1). Description: Optimization screen for KDM5B Histone Demethylases FDH coupled qHTS against the LOPAC library (AID 1347166). Conditions: KDM5B demethylation, FDH-coupled NADH fluorescence (FDH is formaldehyde dehydrogenase); series mostly up to 57.5 µM. A digest of the protocol:
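KDM5BDeltaAP (200nM final) in 50mM HEPES pH 7.5, 0.01% Tween-20 was preincubated with compound for 10 min at room temperature. A substrate mix of 12.5uM H3K4Me3, 25uM a-ketoglutarate, ascorbate, Fe2+, NAD+ and formaldehyde dehydrogenase was then added. NADH fluorescence (340/450 nm) was read initially and after 30 min.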
Take `CCN(CCCl)Cc1ccccc1Br`: the Potency entry is “inactive”.
With `O=C1C=CC(=O)C=C1`, the Potency result was “inactive”.
As to `N[C@@]1(C(=O)O)CC[C@@H](C(=O)O)C1`, the Potency result is “inactive”.
With `OCc1cnc[nH]1` the entry was “inactive”; with `C[C@H](N)Cc1cccc(C(F)(F)F)c1`, “inactive”; with `N=C(N)c1ccc(CS(=O)(=O)F)cc1`, “inactive”.
With `C[C@H](Cc1ccc2c(c1)OC(C(=O)O)(C(=O)O)O2)NC[C@H](O)c1cccc(Cl)c1` the entry was “inactive”; with `CCCN1CCC[C@@H](c2cccc(O)c2)C1`, “inactive”.
As to `COc1ccc(OC)c(C(O)C(C)N)c1` (stereo not drawn), the Potency result was “inactive”.
The value for `CC(=O)NBr` was “inactive”; that for `C[C@@H]1O[C@H](C[N+](C)(C)C)CS1` was “inactive”; that for `CCS(=O)(=O)Nc1cccc(C(=C2CCCCC2)c2cnc[nH]2)c1` was “inactive”.
The value for `CCOC(=O)c1ncn2c1[C@@H]1CCCN1C(=O)c1cc(OC)ccc1-2` was “inactive”.
Take `CCN1C[C@@]2(COC)C3[C@@H](OC)C4[C@@H]1C3([C@@H]1C[C@]3(O)[C@H](OC(=O)c5ccccc5)[C@@H]1[C@]4(OC(C)=O)[C@@H](O)[C@@H]3OC)[C@H](OC)C[C@H]2O`: the Potency entry was “inactive”.
Take `COc1ccc2c(c1)[C@@]13CCCC[C@H]1[C@@H](C2)NCC3`: the Potency result is “inactive”.
The value for `N[C@@H](CCl)C(=O)O` was “inactive”; that for `CC1(C(=O)O)C2CCC(O2)C1(C)C(=O)O` (stereo not drawn) was “inactive”; that for `CCCn1c(=O)c2[nH]c(C3CCCC3)nc2n(CCCOC(=O)c2ccc(S(=O)(=O)F)cc2)c1=O` was “inactive”.
